We go through 40 compounds from PubChem BioAssay (Tox21).

Each structure is given as a SMILES string. Calls of active or inactive are those of the source. A call without a number means that no potency is given here. The call rests on the fitted dose curve; in most records, active means well fitted curve in the direction sought with a large enough effect in the repeat runs; inconclusive means weak or mixed curves; inactive means flat fitted curve, though single readings scatter.

The test can be described thus: qHTS assay to test for compound auto fluorescence at 460 nm (blue) in HEK293 cell free culture (AID 720681). Particulars: cell-free medium, autofluorescence 405/460 nm (blue); series mostly up to 91.3 µM. The source says: U.S. Tox21 Program National Center for Advancing Translational Sciences [NCATS] NIH Chemical Genomics Center [NCGC] U.S. Environmental Protection Agency [EPA] National Institutes of Environmental Health Sciences [NIEHS] National Toxicology Program [NTP] U.S. Food and Drug Administration [FDA] Tox21 Assay Overview: Compound auto fluorescence often interferes with screening of the compound library against various biological targets and signaling pathways. Some of these compounds may have fluorophoric properties. Such properties may interfere with the assay outputs resulting in false positives and/or negatives. To decrease such complications and ensure the compound activities are relevant in terms of biological response, the Tox21 10K compound library was screened for auto fluorescence. From the fluorophores used as reporter signals in our screening assays, the auto fluorescence equivalencies of compounds against three fluorophores have been evaluated: Triamterene, Fluorescein and Rose Bengal sodium for blue, green and red fluorescence, respectively. The fluorescence intensities were measured using Excitation/Emission wavelengths at 405/460nm, 485/535nm and 540/590nm for blue, green and red labels, respectively. This assay includes the blue fluorescence data.
Tox21 Assay Protocol Summary: 5 uL of culture medium (DMEM containing 10% FBS) per well was dispensed into black wall/clear bottom 1536-well plates using a Multidrop Combi Dispenser (ThermoFisher Scientific, Waltham, MA). After 23 nL compound or DMSO vehicle was transferred into assay plate by a pintool work station (Kalypsys, San Diego, CA), fluorescence intensities in the assay plates were measured by an Envision (PerkinElmer, Shelton, CT) plate reader using three labels for measuring blue, green and red fluorescence at […] 460, 535 and 590nm respectively.
For the compound `Nc1c(Cl)cc(Cl)cc1[N+](=O)[O-]`, the Potency entry was “inactive”. The same measure, in the same setting: the result for `CCC(CO)(CO)CO` reads “inactive”; that for `Nc1ccc(NC(=O)c2ccc(N)cc2)cc1`, “inactive”; that for `COc1ccc(-n2nc(C(F)F)cc2-c2ccc(S(C)=O)cc2)cc1` (stereo not given), “inactive”. For `CCCCCCCCCCCCCC(=O)OCC(O)CO` (stereo not given), the Potency result was “inactive”. On the same count and under the same terms, as for `CC1=C2[C@@H]([C@H](C)CC[C@H]2/C=C(\C)C(=O)O)[C@H](O)C1`, the entry is “inactive”; as for `O=[N+]([O-])C1(Br)COCOC1`, “inactive”. Still for that read-out and setting: as for `O=C(c1ccccc1)c1ccc(O)cc1`, the entry is “inactive”; as for `CC(C)(C)C1(CCc2ccc(Cl)cc2)CO1` (stereo not given), “inactive”.

Regarding `NC(=O)CCCCC(N)=O`, the Potency entry was “inactive”.

Take `O=C(O)CCC(=O)c1ccc(-c2ccccc2)cc1`: the fluorescence, % of fluorescent control was 0.0648% [at 18.6 µM] (inactive). As for `ClC1=C(Cl)C1(Cl)Cl`, the Potency result was “inactive”. Take `c1ccc2sc(SSc3nc4ccccc4s3)nc2c1`: the Potency entry is “inactive”. In the case of `CC(=O)OCCC1CCCCC1`, the Potency entry is “inactive”. For `CCCc1nc2c(C)cc(-c3nc4ccccc4n3C)cc2n1Cc1ccc(-c2ccccc2C(=O)O)cc1`, the Potency result is “inactive”. Regarding `CC(C)N(C)C`, the Potency entry was “inactive”. In the case of `N[C@@H](Cc1cc(I)c(O)c(I)c1)C(=O)O`, the Potency entry was “inactive”.

As for `C=C(C)C(=O)OCCC(F)(F)C(F)(F)C(F)(F)C(F)(F)C(F)(F)C(F)(F)F`, the Potency result was “inactive”. The same measure, in the same setting: as for `CCC(C)(C)C(=O)O`, the entry is “inactive”; as for `COC(=O)c1sccc1S(N)(=O)=O`, “inactive”; as for `O=P(O)(O)Oc1ccccc1`, “inactive”. On the same count and under the same terms, as for `CC1=CC[C@@]23C[C@@H]1C(C)(C)[C@@H]2CC[C@H]3C`, the entry is “inactive”. As to `CCOC(=O)c1ccc(NC(=O)CN2CCCCC2)cc1`, the Potency result was “inactive”. `Oc1ccc2c(c1)Cc1ccccc1-2`: the Potency entry is “inactive”. In the case of `CC(C)(C(=O)c1cccnc1)c1cccnc1`, the fluorescence, % of fluorescent control is -0.108% [at 18.6 µM] (inactive). `O=NN(CCCl)C(=O)NCCCl`: the Potency result is “inactive”. The same measure, in the same setting: the result for `CCO[Si](C)(CCCOCC1CO1)OCC` (stereo not given) reads “inactive”.

With `CC1CCCC(=O)C1=O` (stereo not given), the Potency result was “inactive”.

As to `CCCCCCC(O)CCOC(C)=O` (stereo not given), the Potency result was “inactive”. The same measure, in the same setting: as for `COC(=O)C1=C(C)NC(C)=C(C(=O)OC(C)(C)CN(C)CCC(c2ccccc2)c2ccccc2)C1c1cccc([N+](=O)[O-])c1` (stereo not given), the entry is “inactive”; as for `O=C(Nc1ccc(C(=O)O)c(O)c1)c1ccccc1`, “inactive”; as for `Cc1c[nH]c2ccccc12`, “inactive”. As to `CC(C)COC(=O)COc1cc(Cl)c(Cl)cc1Cl`, the Potency result was “inactive”. On the same count and under the same terms, the result for `CCN(CC)CCNC(=O)c1cc(Cl)c(N)cc1OC` reads “inactive”. For the compound `CC(O)Cn1cnc2c1c(=O)n(C)c(=O)n2C` (stereo not given), the fluorescence, % of fluorescent control is -0.136% [at 18.6 µM] (inactive). As for `O=c1[nH][nH]c(=O)c2cc([N+](=O)[O-])ccc12`, the Potency result was “inactive”.

Turning to `O=C(c1ccccc1)C1CCC1`, the Potency result is “inactive”. For the compound `CC(C)CC(O)CC(C)C`, the Potency result is “inactive”.

For the compound `CCN(Cc1cccc(S(=O)(=O)O)c1)c1ccc(C(=C2C=CC(=[N+](CC)Cc3cccc(S(=O)(=O)O)c3)C=C2)c2ccc(O)cc2S(=O)(=O)[O-])cc1`, the Potency result was “inactive”. Turning to `COC(CC(C)CCCC(C)(C)O)OC` (stereo not given), the Potency result was “inactive”.
